Screening data: PubChem, National Center for Advancing Translational Sciences (NCATS)
TDP1 cell noCPT: qHTS for Inhibitors of human tyrosyl-DNA phosphodiesterase 1 (TDP1): qHTS in cells in absence of CPT. DT40 Tdp1-/- hTDP1 cells, no CPT, ATP luminescence, 48 h. Potency, µM (highest dose often 46.2 µM), without a hit: at the highest dose activity change, negative = growth inhibition, usual class: inhibitors. 15% of 420,000 active. AID 686978, 2013; also: % is scaled to controls: 0 for no effect and ±100 for the full control effect; nearly all actives have a fitted effect of over 55% in size
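Chicken DT40 Tdp1-/- cells complemented with human TDP1, screened without camptothecin (DMSO vehicle only), 400 cells/well. Compounds pin-transferred, cells incubated at 37 °C for at least 48 hr. Growth read as ATP-dependent luminescence (CellTiter-Glo, 30 min at RT).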
HT1080-NT tox: qHTS for induction of synthetic lethality in tumor cells producing 2HG: qHTS for the HT-1080-NT fibrosarcoma cell line | 1.6% of 360,000 active | AID 686970, 2013 | HT-1080-NT fibrosarcoma viability, CellTiter-Glo ATP luminescence, 48 h | Potency, µM (doses to about 46.1 µM), for inactives: top-dose activity, negative = less viability, most hits filed as cytotoxic;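 also: NT is the 2HG producing partner of a matched IDH1 knockdown line; 0% = DMSO-treated cells and -100% = media-only wells without cells; nearly all actives have a fitted effect of over 55% in size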
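A 48-hour cytotoxicity screen used HT-1080-NT cells plated 2 hours before compound delivery. ATP-based CellTiter-Glo luminescence measured viability, normalized to DMSO and no-cell controls.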
HepG2 viability: qHTS for Inhibitors of TGF-b: Cytotox Counterscreen | HepG2 CAGA-GFP viability, ATP luminescence, 18 h | Potency, µM (series often up to 46.1 µM), for inactives: at the highest dose activity change, negative = cytotoxicity, most hits filed as cytotoxic | 0.76% of 410,000 active
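CellTiter-Glo luminescence gave cytotoxicity after 18 hours at 37 degrees C. The cells were HepG2 CAGA-GFP in 1% FBS DMEM, stimulated with 500 pg/mL TGF-beta after compound addition. %Activity was normalised to no-cell wells (complete cell-killing) and DMSO (no toxicity), and curves were fitted and classified.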
TGFb inhibitor: qHTS for Inhibitors of TGF-b | HepG2 CAGA-GFP TGF-b/SMAD3 reporter, GFP fluorescence, 18 h; TGF-beta stimulated, 500 pg/mL final | Potency, µM (doses to about 46.1 µM), for inactives: at the highest dose activity, negative = inhibition, usual class: inhibitors | 1.2% of 410,000 active | AID 588855, 2011; also: % is scaled to controls: 0 for no effect and ±100 for the full control effect; nearly all actives have a fitted effect of over 65% in size
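HEPG2 CAGA-GFP reporter cells (1000/well, DMEM with 1% FBS) received compounds, then recombinant TGF-beta at 500 pg/mL final for 18 hours at 37 degrees C. Per-cell GFP summed per well was normalised to unstimulated and stimulated DMSO controls before curve fitting.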
HT1080 IDH1KD tx: qHTS for induction of synthetic lethality in tumor cells producing 2HG: qHTS for the HT-1080-IDH1KD cell line | HT-1080 IDH1 knockdown viability, ATP luminescence, 48 h | Potency, µM (series often up to 46.1 µM), inactives show at the top dose activity, negative = toxicity, most hits filed as cytotoxic | 2% of 360,000 active | AID 686971, 2013;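 also: 0% = DMSO wells and -100% = cell-free medium wells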
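Cytotoxicity counter-line: IDH1KD HT-1080, 48 h, CellTiter-Glo. Curves classed by r2, magnitude and activity.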
DT40 TDP1 CPT: qHTS for Inhibitors of human tyrosyl-DNA phosphodiesterase 1 (TDP1): qHTS in cells in presence of CPT; 12% of 420,000 active; Potency, µM (highest dose often 46.2 µM), for the others: at the top dose activity change, negative = growth inhibition, most hits filed as inhibitors; AID 686979, 2013; chicken DT40 Tdp1-/-;hTDP1 cells + 20 nM CPT, ATP luminescence, 48 h; also: % is scaled to controls: 0 for no effect and ±100 for the full control effect; nearly all actives have a fitted effect of over 55% in size
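Cell growth measured by CellTiter-Glo luminescence after a minimum 48 h, 37 C compound exposure with 20 nM CPT in Tdp1-knockout DT40 cells stably expressing hTDP1, seeded 400/well; qHTS titration format.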
An asterisk follows results filed as active; ? = inconclusive; · = no result shown; [ ] = another dose, or the depositor's remark. A selection: hits, their analogues and other compounds. The true share with any hit is near 17%. Calls follow the shape of the dose curve; as a rule, active = well fitted curve in the direction sought with a large enough effect; inconclusive = small, poorly fitted or top-dose-only effect, or another doubt; inactive = no such curve, though single readings can be large; an effect the other way counts as inactive or inconclusive. Potency is read from the fitted curve at half-maximal effect.

SMILES	TDP1 cell noCPT	HT1080-NT tox	HepG2 viability	TGFb inhibitor	HT1080 IDH1KD tx	DT40 TDP1 CPT
COc1cc(OC)cc(-c2c(-c3cccs3)c3cc(-c4ccc(N(C)C)nc4)ccc3n2C)c1	20.6µM*	9.1%	-2.8%	-19.9%	2.3%	23.1µM*
CC(C)C(=O)Nc1nc2cc3c(cc2s1)OCCO3	14.6µM*	-7.3%	0.6%	4.7%	-17.8%	20.6µM*
Cc1oc2c(C)c3oc(=O)c(CCC(=O)NCCCN4CCCC4=O)c(C)c3cc2c1C	?	1.2%	-4.1%	3.3%	-3.3%	-26.2%
CC[C@@H](C)[C@@H]1CN([C@@H](C)CN2CCC[C@H]2CN2C(N)=NC[C@@H]2Cc2ccccc2)C(=N)N1CCCC1CCCC1	?	-2.9%	-19.9%	-2.7%	0.2%	?
COc1ccc(Cl)cc1C(=O)NCCS(=O)(=O)N1CCN(c2ccccc2OC)CC1	18.4µM*	·	-21.5%	?	·	?
CCCOc1ccc(CCC(=O)N/N=C/c2ccc([N+](=O)[O-])o2)cc1	-97.9%	-18.6%	-131.3%	?	-19.2%	16.4µM*
O=C(N/N=C/c1ccc[nH]1)c1c[nH]c2ccccc12	13.6%	-4.6%	-11.1%	1.8%	-12.1%	8.5%
Cc1ccc(S(=O)(=O)Nc2ncccn2)cc1	0.7%	4.3%	-7.0%	-4.3%	0.3%	-0.1%
Cc1cccc(Cn2nnc3c2C(=O)c2ccccc2C3=O)c1	4.61µM*	?	-57.5%	3.16µM*	?	9.2µM*
COc1cccc(-c2oc3ccc(C)cc3c(=O)c2O)c1	13µM*	·	-30.3%	8.91µM*	·	20.6µM*
O=C(c1ccc(F)cc1)C1CCN(C(=S)Nc2ccc(F)cc2)CC1	14.6µM*	?	-2.6%	-28.6%	0.0%	?
COc1cc2c(cc1NC(=O)C(F)(F)F)-c1ccc(NC(=O)C(F)(F)F)cc1C2	-15.8%	0.8%	3.1%	4.1%	19.9%	-17.8%
COc1cc2c(NC3CCN(C)CC3)nc(N3CCCN(C)CC3)nc2cc1OCc1ccccc1	2.82µM*	10µM*	·	·	6.31µM*	2.82µM*
CC(=O)Nc1cccc(NC(=O)Cc2csc(COc3cccc(C)c3)n2)c1	20.6µM*	·	-21.1%	-13.0%	·	14.6µM*
CCSc1nc(=O)c2c(n1C)NC(=O)CC2c1ccc(O)cc1OC (stereo not drawn)	0.5%	·	-4.2%	-7.5%	·	6.6%
CCN=c1sc(C(=O)NCCc2ccccc2)cc(=O)n1CC	18.4µM*	?	-35.1%	?	?	?
COC(=O)c1ccccc1NC(=O)Cn1c(=O)n(CCCC(=O)NCc2ccccc2Cl)c(=O)c2ccccc21	?	·	4.2%	0.3%	·	?
CCOC(=O)N1CCc2c(sc3c2c(=O)n(Cc2ccccc2)c(=O)n3Cc2cc(C)ccc2C)C1	7.1%	·	4.7%	-12.0%	·	-1.0%
O=C(Nc1cccc(F)c1)C1CCCN1C(=O)OCc1ccccc1 (stereo not drawn)	-3.3%	11.2%	-7.8%	0.6%	0.3%	-11.7%
O=C1CSC(c2cccc([N+](=O)[O-])c2)N1c1ccccc1F (stereo not drawn)	?	-6.4%	-2.6%	-16.2%	-15.2%	-24.1%
O=C(N/N=C/c1ccc(-c2cccc([N+](=O)[O-])c2)o1)c1ccc([N+](=O)[O-])cc1	16.4µM*	-3.8%	14.5%	4.6%	-11.1%	?
CCCN1CCCc2cc(CN(CCCN3CCOCC3)C(=O)Nc3ccc(OCC)cc3)ccc21	?	-0.1%	-6.4%	-25.7%	-10.4%	25.9µM*
Cc1nc(NS(=O)(=O)c2ccccc2)sc1C(=O)NNS(=O)(=O)c1ccccc1	3.0%	6.7%	4.4%	6.9%	-1.2%	-2.4%
O=[N+]([O-])c1ccc(N2CCN(c3cccc(Cl)c3)CC2)cn1	?	-27.3%	-11.0%	-1.2%	-21.8%	?
CC1(C)OC(=O)NC1c1ccccc1 (stereo not drawn)	-3.2%	2.3%	-22.4%	-1.0%	7.7%	-2.6%
SMILES	TDP1 cell noCPT	HT1080-NT tox	HepG2 viability	TGFb inhibitor	HT1080 IDH1KD tx	DT40 TDP1 CPT
O=C(Nc1c(-c2ccc(Cl)cc2)[nH][nH]c1=O)c1ccccc1Cl	8.6%	18.2%	-0.7%	-9.1%	7.3%	-0.8%
Cc1ccccc1OCCC(=O)OCC(=O)NNC(=O)c1cccs1	1.8%	11.3%	7.9%	-10.0%	-2.4%	3.2%
Cc1ccc(Cl)cc1NC(=O)CN1C(=O)C(C)(C)c2cc(S(=O)(=O)N3CCCCC3)ccc21	23.1µM*	·	0.6%	-28.0%	·	?
Cc1ccc(CN2CCN(/N=C/c3cccn3C)CC2)c(C)c1	23.1µM*	1.9%	-13.9%	-27.4%	1.5%	23.1µM*
Cc1cccc(NC(=O)CCCCCN2C(=O)[C@@H]3Cc4ccccc4CN3C2=O)c1	?	8.2%	-20.0%	-11.4%	3.4%	-27.8%
O=C(CCn1c(=O)c2ccccc2n(CC(=O)Nc2ccc(F)cc2)c1=O)NCCc1ccccc1	-17.5%	·	0.9%	-1.7%	·	-8.2%
COc1ccc(NC(=O)COCc2cc(-c3ccco3)on2)cc1Cl	-23.6%	·	-15.5%	-4.1%	·	?
COCOc1cc(O)c(C(=O)/C=C/c2ccccc2)c(OCOC)c1	18.4µM*	?	-79.7%	?	?	14.6µM*
C/C(=N\NC(=O)c1cc(-c2cccs2)nc2ccccc12)c1ccccn1	0.731µM*	?	-13.6%	?	?	0.651µM*
COc1ccc(N2CCN(S(=O)(=O)CCNC(=O)/C=C/c3ccc4c(c3)OCO4)CC2)cc1	?	-17.6%	-0.5%	16.7%	-20.0%	-29.8%
CN1CCN(C(=O)c2ccc3c(=O)n(Cc4ccc5c(c4)OCO5)c(=S)[nH]c3c2)CC1	12.6µM*	-11.9%	·	·	1.7%	22.4µM*
CCCOc1ccc(F)cc1-c1cc(C(=O)Nc2ccc(OC)cc2OC)[nH]n1	18.4µM*	6.6%	-0.1%	?	8.0%	?
CN1CCN(NC(=O)c2cc(-c3ccc(Cl)s3)nc3ccccc23)CC1	14.6µM*	-14.9%	-16.4%	-28.0%	-8.4%	?
O=C(NC1CCCC1)C(c1cccnc1)N(CCc1ccccc1)C(=O)c1ccco1 (stereo not drawn)	-8.6%	7.6%	-7.3%	-8.9%	-5.8%	-4.3%
COc1ccc(C#Cc2ccc3c(c2)O[C@@H](CN(C)C(=O)Nc2cccc(OC)c2)[C@H](C)CN([C@@H](C)CO)S3(=O)=O)cc1	18.4µM*	-29.1%	5.8%	9.7%	?	-24.3%
